In assay [1] the test system is Wnt5a (protein binding on small-molecule microarray). Kind of assay: small molecules binding Wnt5a protein – biophysical, small-molecule microarray, 635/667 nm fluorescence, primary screen (AID 1142).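 Also: fluorescence read at 667 nm with signal to noise per printed feature.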 The conditions noted are these: 635 nm fluorescence, higher = more signal.
Assay [2] in a line: ATP-based viability of Huh7 replicon cells – cell-based, CellTiter-Glo luminescence, basal, 48 h, cytotoxicity control for HCV replication inhibitor project, primary screen (AID 1143).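 Also: Huh7 hepatoma cells carrying a hepatitis C replication reporter with no stimulus; test concentration not given here.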 The note with it: higher = more signal, called active from +8 up or from −8 down. For orientation: A replicon is a self-replicating genome or part of one, used to study replication in cells.
Assay [3] in a line: Pseudomonas biofilm growth suppression – PAO1 strain, BacTiter-Glo luminescence, LB-PBS, primary screen (AID 1144). The conditions noted are these: P. aeruginosa PAO1 biofilm, 12 h, higher = more signal.
Assay [4] in a line: basal CRE-LacZ reporter activity in PC12 – cell-based, unstimulated, primary screen (AID 1145). The note with it: no forskolin, luminescence, 4.5 h, higher = more signal, called active from +8 up or from −8 down.
The nature of assay [5]: forskolin-driven CRE-LacZ activity in PC12 – cell-based, CRE-LacZ reporter, forskolin-stimulated, primary screen (AID 1146).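 Also: PC12 cells with 6xCRE LacZ reporter stimulated by forskolin 10 µM; beta-galactosidase reporter signal reflecting CREB driven transcription.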 The note with it: luminescence, 4.5 h, higher = more signal, called active from +8 up or from −8 down.
Assay [6] concerns the target Streptavidin (Streptomyces avidinii) (UniProt P22629). Nature of the assay: compounds binding control protein streptavidin – biophysical, small-molecule microarray, 635/667 nm fluorescence, artefact control for SMM compound annotation, primary screen (AID 1147).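 Also: signal reflects streptavidin binding to arrayed compounds as a control protein.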 The note with it: higher = more signal.
A short description of assay [7]: probe aInhba binding on compound microarray – biochemical, small-molecule microarray, 635/667 nm fluorescence, primary screen (AID 1148).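 Also: score merges 667nm spot fluorescence with signal-to-noise for antibody binding to printed compounds.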 The note with it: higher = more signal.
For assay [8], the target named is Torsin-1A (Homo sapiens) (UniProt O14656). Kind of assay: TOR1A wild-type binding on microarray – cell lysate, small-molecule microarray, lysate, 635/667 nm, primary screen (AID 1149). The note with it: COS7 hTOR1A-WT lysate, 635 nm fluorescence, higher = more signal.
Torsin-1A (Homo sapiens), sequence (O14656 whole entry, looked up): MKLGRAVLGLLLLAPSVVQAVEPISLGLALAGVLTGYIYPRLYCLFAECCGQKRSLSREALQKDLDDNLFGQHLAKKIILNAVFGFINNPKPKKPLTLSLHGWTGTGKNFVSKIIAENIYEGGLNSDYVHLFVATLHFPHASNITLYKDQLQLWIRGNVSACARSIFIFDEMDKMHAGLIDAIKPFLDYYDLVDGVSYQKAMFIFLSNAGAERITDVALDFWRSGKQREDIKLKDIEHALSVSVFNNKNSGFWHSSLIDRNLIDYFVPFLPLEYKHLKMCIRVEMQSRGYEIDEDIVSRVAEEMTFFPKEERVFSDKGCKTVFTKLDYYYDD
For assay [9] the target is unchanged. Nature of the assay: torsin A mutant lysate binding on microarrays – cell lysate, small-molecule microarray, COS7 lysate, 635/667 nm fluorescence, primary screen (AID 1150).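 Also: score pools 667 nm emission and signal to noise measuring lysate protein binding.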 The note with it: COS7 hTOR1A mutant lysate, 635 nm fluorescence, higher = more signal.
Assay [10] has as its system Sonic hedgehog protein (Shh). Nature of the assay: Sonic hedgehog microarray binding compounds – biochemical, small-molecule microarray, 635/667 nm fluorescence, primary screen (AID 1151).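 Also: Shh protein binding to compounds spotted on small-molecule microarray slides; score combines spot fluorescence intensity with signal-to-noise across triplicate slides.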 The conditions noted are these: 635 nm fluorescence, higher = more signal.

The structures appear in SMILES notation. The source made the active and inactive calls. Unless noted, no rule for the calls is given here.

Streptavidin (Streptomyces avidinii), sequence (P22629 whole entry, looked up): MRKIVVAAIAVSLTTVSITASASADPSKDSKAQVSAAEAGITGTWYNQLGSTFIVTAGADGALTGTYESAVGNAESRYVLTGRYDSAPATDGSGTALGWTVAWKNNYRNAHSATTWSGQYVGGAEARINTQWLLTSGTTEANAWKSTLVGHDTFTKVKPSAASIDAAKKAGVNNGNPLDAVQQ

Take `O=C1C2C=CC(C(O)c3ccco3)N(Nc3ccccc3)C2C(=O)N1c1ccccc1` (stereo not given): the composite z-score in [1] is -0.476; in assay [6] it was -0.511; in assay [7] it was -0.0963; in the assay with Torsin-1A (Homo sapiens) [8], -1.16; with Torsin-1A (Homo sapiens) [9], 0.746; in [10], -0.998. The z-score in assay [2] is 0.876 (inactive); in assay [3], -0.497 (inactive); in assay [4] it was 0.0467 (inactive); in assay [5], 0.621 (inactive).

For `CC1CC/C=C\[C@H]2OC34C=CCN(CCN5CCOCC5)C(=O)[C@H]3N(C(C)CO)C(=O)[C@@H]4C2C(=O)O1` (stereo not given in full), the composite z-score in [1] is -0.409; in assay [6] it was -1.16; in assay [7], -0.0933; with Torsin-1A (Homo sapiens) [8], -1.72; with Torsin-1A (Homo sapiens) [9], -1.58; in assay [10], 1.41. The z-score in [2] was 0.181 (inactive); in assay [3], 0.156 (inactive); in [4], -0.0778 (inactive); in assay [5], -0.0178 (inactive).

With `CCCCNC(=O)c1ccc(C#C[Si](C(C)C)(C(C)C)C(C)C)c(OC(C)=O)c1`, the composite z-score in [1] is 0.268; in assay [6], 1.04; in [7] it was -0.187; with Torsin-1A (Homo sapiens) [8] it was 0.598; in the assay with Torsin-1A (Homo sapiens) [9] it was 0.216; in assay [10], 1.74. The z-score in [2] was -0.915 (inactive); in assay [3] it was -0.084 (inactive); in assay [4], 0.223 (inactive); in assay [5] it was 0.184 (inactive).

For `COc1cc2c(cc1OC)CN(C(=O)[C@@H]1[C@H]3C(=O)O[C@H](c4ccccc4)[C@H](c4ccccc4)N3[C@H](c3ccc(O)cc3)[C@@]13C(=O)Nc1ccc(C#CCCO)cc13)CC2`, the composite z-score in assay [1] was 0.527; in assay [6] it was 0.819; in assay [7], -0.0493; with Torsin-1A (Homo sapiens) [8] it was -0.0185; with Torsin-1A (Homo sapiens) [9], 0.45; in assay [10], 0.655. In addition, the z-score in assay [2] was 0.082 (inactive); in assay [3] it was -0.403 (inactive); in [4] it was -0.878 (inactive); in assay [5], -0.231 (inactive).

Regarding `COCC(=C=CC[C@@H](O)c1cccc(OCCO)c1)CCO`, the composite z-score is 0.332 in assay [1]; 0.105 in assay [6]; 0.0051 in [7]; 1.96 with Torsin-1A (Homo sapiens) [8]; 0.675 in the assay with Torsin-1A (Homo sapiens) [9]; 1.23 in assay [10]. The z-score in assay [2] was -0.35 (inactive); in assay [3] it was 0.65 (inactive); in assay [4] it was -0.205 (inactive); in assay [5], 0.671 (inactive).

With `CCCC=C(CCC)[C@@H](NC(=O)CCc1ccccc1)c1ccc(C(F)(F)F)cc1`, the composite z-score in [1] is -0.0114; in assay [6], 1.07; in [7], 0.0374; with Torsin-1A (Homo sapiens) [8], 0.983; in the assay with Torsin-1A (Homo sapiens) [9] it was 0.801; in assay [10], -0.37. Also, the z-score in [2] is -2.08 (inactive); in assay [3], 0.715 (inactive); in [4], -0.568 (inactive); in [5], 0.318 (inactive).

For `C=C(C)[C@@H]1CC=C(C(O)C2C=CC3C(=O)N(c4ccccc4)C(=O)C3N2Nc2ccc(C#N)cc2)CC1` (stereo not given in full), the composite z-score was 0.335 in assay [1]; 1.48 in assay [6]; 0.361 in [7]; 0.202 with Torsin-1A (Homo sapiens) [8]; 0.454 in the assay with Torsin-1A (Homo sapiens) [9]; -0.0706 in [10]. Further, the z-score in [2] was -0.133 (inactive); in assay [3], -1.68 (inactive); in assay [4] it was 0.433 (inactive); in [5] it was -0.345 (inactive).

In the case of `CCOC(=O)C[C@H]1[C@H](OC(=O)c2cc3ccccc3oc2=O)[C@@H](NC(=O)c2ccc3ccccc3c2)c2cc(OCCCO)ccc2N1C(=O)Cc1ccc(OC)cc1`, the composite z-score is 0.174 in assay [1]; 1 in assay [6]; -0.231 in [7]; 0.462 with Torsin-1A (Homo sapiens) [8]; 0.746 in the assay with Torsin-1A (Homo sapiens) [9]; 0.47 in assay [10]. The z-score in assay [2] was -0.361 (inactive); in assay [3], -0.784 (inactive); in assay [4], 0.402 (inactive); in [5], -0.931 (inactive).

With `CN1C(=O)C2C(C1=O)C1C=C(CCCO)C2C(c2cccs2)N1Cc1cc2c(cc1Br)OCO2` (stereo not given), the composite z-score amounted to 0.418 in [1]; 2.27 in assay [6]; 0.233 in assay [7]; 1.5 with Torsin-1A (Homo sapiens) [8]; 1.95 in the assay with Torsin-1A (Homo sapiens) [9]; 0.162 in assay [10]. For the same compound, the z-score in [2] was -1.8 (inactive); in assay [3], 0.482 (inactive); in [4] it was -0.374 (inactive); in assay [5], -0.101 (inactive).

With `C=C(COC)C(=O)CC[C@@H](OC(=O)c1cccnc1)c1ccccc1OCCO`, the composite z-score in [1] is 0.125; in [6], -0.126; in [7], 0.0355; with Torsin-1A (Homo sapiens) [8] it was 0.882; with Torsin-1A (Homo sapiens) [9] it was 1.14; in assay [10] it was 0.786. For the same compound, the z-score in assay [2] was -3.79 (inactive); in assay [3], 0.291 (inactive); in assay [4], 19.7 (active); in [5], 16.4 (active).

For `O=C1N[C@@H](Cc2ccccc2)C(=O)N2[C@@H]1C[C@@H](C(=O)O)[C@H]2c1ccc(O)cc1`, the composite z-score amounted to 0.391 in assay [1]; 0.0885 in assay [6]; 0.25 in [7]; 0.574 with Torsin-1A (Homo sapiens) [8]; 0.533 with Torsin-1A (Homo sapiens) [9]; 2.02 in [10]. The z-score in assay [2] is -0.477 (inactive); in [3], 0.106 (inactive); in assay [4], 0.692 (inactive); in assay [5], -0.789 (inactive).

With `C=C(/C(=C/C[C@H](OC(=O)c1ccncc1)c1ccccc1OCCO)c1cnc2ccccc2c1)C(C)C`, the composite z-score stood at 0.733 in assay [1]; 1.81 in [6]; 0.0471 in assay [7]; 1.06 with Torsin-1A (Homo sapiens) [8]; 1.07 with Torsin-1A (Homo sapiens) [9]; 2.01 in assay [10]. Also, the z-score is -0.0956 (inactive) in assay [2], -0.91 (inactive) in [3], 2.52 (inactive) in [4] and 1.5 (inactive) in [5].

Turning to `COCC(=C=CC[C@H](O)c1cccc(OCCO)c1)C[C@H](O)COCc1ccccc1`, the composite z-score in assay [1] was 0.191; in assay [6], -0.599; in assay [7], 0.264; with Torsin-1A (Homo sapiens) [8], 2.41; with Torsin-1A (Homo sapiens) [9] it was 1.31; in [10] it was 1.28. Further, the z-score in [2] is -0.33 (inactive); in [3], -0.218 (inactive); in [4], 5.03 (inactive); in assay [5], 1.74 (inactive).

In the case of `COC(=O)[C@@]1(Cc2ccc(OC)cc2)[C@H]2c3cc(C(=O)N4CCCC4)n(Cc4ccc(OC(F)(F)F)cc4)c3C[C@H]2CN1C(=O)c1ccccc1`, the composite z-score is 0.622 in [1]; 1.73 in [6]; 0.0925 in assay [7]; -1.04 in the assay with Torsin-1A (Homo sapiens) [8]; -0.89 with Torsin-1A (Homo sapiens) [9]; -1.05 in [10]. Moreover, the z-score in assay [2] was -3.34 (inactive); in [3], 0.488 (inactive); in assay [4], -0.565 (inactive); in assay [5], -0.239 (inactive).

Regarding `CC(C)N1CC=CC23O[C@@H]4/C=C\CCCOC(=O)C4[C@H]2C(=O)N(CCCCCCO)[C@@H]3C1=O` (stereo not given in full), the composite z-score is -0.0379 in [1]; -1.13 in assay [6]; -0.205 in assay [7]; -0.14 in the assay with Torsin-1A (Homo sapiens) [8]; 0.55 with Torsin-1A (Homo sapiens) [9]; -0.0836 in [10]. For the same compound, the z-score in assay [2] was 0.0722 (inactive); in assay [3], -0.0303 (inactive); in assay [4], -0.48 (inactive); in assay [5], -1.02 (inactive).

(Values after PubChem BioAssay.)
